# Screens from PubChem BioAssay.
# ADAM10 inh: inhibits human ADAM10. O14672. recombinant ADAM10, EDANS/DABCYL FRET peptide cleavage, 3 h. inhibition, % at 7 µM. 370,000 tested, 0.62% active. AID 720582;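 active = inhibition above a per-campaign cutoff equal to the mean of compounds falling between control-based bounds plus 3 SD, cut at about 20% in these data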;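 also: 0% = DMSO wells while the 100% control is not disclosed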
# ADAM17 inh: inhibits human ADAM17 | AID 720648 | 370,000 tested, 0.83% active | P78536 | recombinant ADAM17, EDANS/DABCYL FRET peptide cleavage | inhibition, % at 6.95 µM;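 active = inhibition above the mean of compounds lying between control limits plus 3 SD, set per campaign, cut at about 8.5% in these data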;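 also: 0% = DMSO-only wells as the low control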
# PLCb3 inh: PLC-beta3 (human) inhibition, primary screen | Q01970 | Purified PLC-beta3, fluorogenic substrate, fluorescence | inhibition, % at 12.2 µM | 370,000 tested, 0.18% active | AID 720704; in the data active = inhibition above about 11%;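 also: 0% = median of compound wells on plate and 100% = full blocker control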
# PLC-gamma1 inh: inhibitors of human phospholipase C gamma1. AID 720700. 370,000 tested, 0.84% active. purified PLC-gamma1, fluorogenic substrate, fluorescence. inhibition, % at 12.2 µM. P19174; in the data active = inhibition above about 9.5%
# Target sequence (P19174 whole entry, looked up): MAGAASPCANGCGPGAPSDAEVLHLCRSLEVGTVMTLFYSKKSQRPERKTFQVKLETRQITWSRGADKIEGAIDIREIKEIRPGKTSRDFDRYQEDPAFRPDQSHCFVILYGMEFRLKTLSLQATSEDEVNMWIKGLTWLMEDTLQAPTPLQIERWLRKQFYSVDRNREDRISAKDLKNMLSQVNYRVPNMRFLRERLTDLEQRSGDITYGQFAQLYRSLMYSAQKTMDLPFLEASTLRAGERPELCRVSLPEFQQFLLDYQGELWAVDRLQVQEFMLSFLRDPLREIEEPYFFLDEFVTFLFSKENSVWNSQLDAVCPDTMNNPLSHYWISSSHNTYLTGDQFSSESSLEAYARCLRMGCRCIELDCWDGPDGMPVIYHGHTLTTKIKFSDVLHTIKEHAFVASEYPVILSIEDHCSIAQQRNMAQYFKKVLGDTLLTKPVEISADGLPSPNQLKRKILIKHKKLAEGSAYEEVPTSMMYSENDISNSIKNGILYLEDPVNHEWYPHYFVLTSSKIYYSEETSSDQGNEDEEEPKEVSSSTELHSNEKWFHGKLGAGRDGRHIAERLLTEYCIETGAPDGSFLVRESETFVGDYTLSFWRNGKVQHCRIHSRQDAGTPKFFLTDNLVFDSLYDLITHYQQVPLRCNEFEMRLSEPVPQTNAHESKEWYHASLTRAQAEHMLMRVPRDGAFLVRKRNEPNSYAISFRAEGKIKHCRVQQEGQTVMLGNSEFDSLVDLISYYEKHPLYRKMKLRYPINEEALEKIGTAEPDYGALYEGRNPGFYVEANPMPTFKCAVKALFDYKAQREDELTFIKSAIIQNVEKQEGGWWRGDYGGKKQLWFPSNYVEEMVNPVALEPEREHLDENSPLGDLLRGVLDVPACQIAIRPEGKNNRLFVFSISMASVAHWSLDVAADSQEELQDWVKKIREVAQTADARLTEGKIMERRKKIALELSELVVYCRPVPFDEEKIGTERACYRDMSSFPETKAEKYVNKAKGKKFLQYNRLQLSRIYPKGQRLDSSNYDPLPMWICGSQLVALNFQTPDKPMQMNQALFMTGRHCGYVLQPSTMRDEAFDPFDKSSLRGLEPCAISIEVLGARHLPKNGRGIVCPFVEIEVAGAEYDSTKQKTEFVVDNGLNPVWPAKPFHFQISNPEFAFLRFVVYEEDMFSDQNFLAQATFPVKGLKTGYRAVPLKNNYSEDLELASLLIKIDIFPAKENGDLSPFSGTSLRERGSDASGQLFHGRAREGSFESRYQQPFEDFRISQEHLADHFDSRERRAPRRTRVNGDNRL
# KLK7 zymogen act: activates the human kallikrein-7 zymogen; P49862; purified proKLK7, EDANS-DABCYL substrate fluorescence; 100% is mature enzyme control, 0% vehicle; activation, % at 7 µM; 370,000 tested, 0.9% active;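 active = activation above the mean of all tested compounds plus 3 SD, computed per campaign excluding outliers beyond control limits, cut at about 13% in these data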
# ADAM10 confirm: confirmation of inhibitors of human ADAM10; inhibition, % at 6.95 µM; 2,100 tested, 1% active; AID 743208; ADAM10 QFRET peptide cleavage, EDANS fluorescence; shares compounds with ADAM10 inh;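 active = inhibition above about 20% chosen separately for each screening run, limit read from the data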;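 also: 0% = DMSO wells and 100% = marimastat wells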
# ADAM17 ctr: ADAM17 inhibition, counter-screen for ADAM10 exosite hits; AID 743214; shares compounds with ADAM10 inh; 2,100 tested, 0.5% active; ADAM17 QFRET peptide cleavage, EDANS fluorescence; inhibition, % at 6.95 µM;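 active = mean triplicate inhibition above the solvent-only control wells' mean plus 3 SD, cut at about 12% in these data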;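 also: 0% = DMSO wells and 100% = marimastat wells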
# * = called active by the depositor; / = not tested or not shown; ! = not active in a repeat. Shown are actives, neighbours in structure and some others; about 2.9% of the full set was active somewhere.
SMILES,ADAM10 inh,ADAM17 inh,PLCb3 inh,PLC-gamma1 inh,KLK7 zymogen act,ADAM10 confirm,ADAM17 ctr
COCCOC(=O)C1=C(C)NC(C)=C(C(=O)OC(C)C)C1c1cccc([N+](=O)[O-])c1 (stereo not given),22*!,3,6,8,0,1,0
O=C(OC12CCCN(C1)/C(=C/c1ccncc1)C2)c1ccc(Cl)cc1 (stereo not given),-2,4,-9,-7,0,/,/
CCC(=O)Oc1ccc2oc(=O)cc(C)c2c1,-6,0,-5,-6,1,/,/
CCOC(=O)COc1ccc2c3c(c(=O)oc2c1)CCCC3,-111,-43,-15,-5,3,/,/
CCOc1ccc(NC(=S)Nc2cc(-c3ccccc3)[nH]n2)cc1,23*,4,1,-3,1,6,1
COC(=O)C(Cc1ccccc1)NC(=O)CCNC(=O)c1ccc(Br)cc1 (stereo not given),-1,0,-7,0,0,/,/
Cc1ccnc(NCc2cccc3ccccc23)c1,23*,2,0,2,0,2,0
CCN1C(=O)[C@H]2[C@@H](c3ccc(-c4cccc(Cl)c4)cc3)N[C@@](C)(C(=O)OC)[C@H]2C1=O,24*,5,2,-3,0,-1,0
Cc1ccc(N=C(NOCc2ccc(Cl)cc2Cl)c2nonc2N)c(C)c1,21*,5,-1,-27,0,7,2
CCC(C)(C)NC(=O)C(c1ccc(OC)cc1)N(CC1CCCO1)C(=O)CCC(=O)Nc1cc(C)on1 (stereo not given),5,-3,2,1,0,/,/
O=C(NCc1ccccc1)c1cccc(COc2ccc(Cl)cc2)c1,12,3,0,-2,0,/,/
N#Cc1ccc(CN(Nc2ccccc2)c2ccccc2)cc1,27*,8,3,7,6,5,2
CCC(C)N(C(=O)COC(=O)c1ccccc1SCC(=O)N1CCCC1)C1CCS(=O)(=O)C1 (stereo not given),7,0,-1,0,-1,/,/
CCCOC(=O)c1ccc(Oc2c(-c3ccc(O)cc3O)n[nH]c2C)cc1,22*,6,-2,-1,0,3,2
COc1ccc(C#CCN(C)/C(N)=N/C(=O)OCc2ccccc2)cc1,5,4,-3,-1,0,/,/
COc1ccccc1-n1cc(-c2ccc([N+](=O)[O-])cc2)[nH]c1=S,27*,8,-9,-3,0,3,1
Cc1ccccc1-n1nc(-c2ccc(N)cc2)cc1N,42*,6,-33,-23,-2,3,0
CN(CC(=O)Nc1cc(Cl)cc(Cl)c1)Cc1cccs1,22*,1,0,8,0,7,2
O=C(Cc1cccc(C(F)(F)F)c1)Nc1cccc(S(=O)(=O)N2CCCC2)c1,20*,3,-26,4,0,1,1
NC(=O)c1cc([N+](=O)[O-])ccc1NCC1CCCCC1,8,3,5,1,1,/,/
Cc1cc(S(=O)(=O)NCC(c2ccccc2)c2ccccc2)ccc1-n1cnnn1,20*,5,-5,0,0,2,1
COC(=O)[C@H]1Cc2c([nH]c3ccccc23)[C@H](c2ccccc2)N1,-8,-2,-6,-2,0,/,/
O=C(Nc1cccc(S(=O)(=O)C(F)F)c1)c1ccc(S(=O)(=O)N2CCCC2)cc1,9,-2,1,0,0,/,/
CCNS(=O)(=O)c1ccc(CCC(=O)Nc2cc(Cl)ccc2Oc2ccccc2)cc1,21*,6,-14,-4,0,4,2
CCc1ccc2c(CN3CCN(S(=O)(=O)c4ccccc4F)CC3)cc(=O)oc2c1,12,2,0,1,2,/,/
SMILES,ADAM10 inh,ADAM17 inh,PLCb3 inh,PLC-gamma1 inh,KLK7 zymogen act,ADAM10 confirm,ADAM17 ctr
Cc1ccc(-c2nnc(SCC(=O)Nc3ccc(Oc4ccccc4)cc3)n2-c2ccc(Cl)cc2)cc1,3,3,5,1,0,/,/
COc1ccc(N2CCN(CCNS(=O)(=O)c3ccc(C)cc3)CC2)cc1,86*,3,-4,0,0,2,2
CCC[C@H]1[C@@H](NC(=O)C#Cc2ccccc2)CC[C@@]23CCCN2C(=O)CCC[C@@H]13,1,-1,3,1,/,/,/
FC(F)C(F)(F)C(F)(F)C(F)(F)c1cc(-c2ccccc2)n[nH]1,23*,6,-4,-1,0,-1,1
COc1cc(O)c(C(CC(=O)N2CC(C)OC(C)C2)c2ccc3c(c2)OCO3)c(OC)c1 (stereo not given),-5,-5,0,0,/,/,/
CC1CC(=O)C2=C(C1)Nc1ccccc1SC2c1ccc(F)cc1 (stereo not given),21*,2,-22,-13,1,4,1
O=C1CC(c2ccco2)CC(O)=C1C=Nc1cc(Cl)ccc1Cl (stereo not given),-3,2,-5,-5,1,/,/
Cc1cccc(-c2cccc3c4c([nH]c23)[C@@H]2C[C@H](N(C)C(=O)c3ccccc3C)[C@H]([C@H](C)O)C(=O)N2CC4)c1,3,2,2,0,0,/,/
COC(=O)[C@]12C[C@H](CC(=O)N3CCCC3)C(=O)N(Cc3ccc(Cl)cc3Cl)C1=C[C@H](C(C)C)O[C@@H]2C1CC1,9,3,0,3,0,/,/
CCCNC(=O)c1c(O)c2c([nH]c1=O)CCCC2,1,2,4,0,0,/,/
S=c1[nH]cc(-c2ccccc2)n1-c1ccccc1,23*,11*,6,13*,0,-2,0
COC(=O)C[C@@H]1CC[C@H](NC(=O)Nc2ccc(OC)cc2)[C@@H](CO)O1,-1,-3,-2,1,1,/,/
C/C(=N\NC(=O)CSc1nnc(-c2ccccc2)n1-c1ccc(C)cc1)c1ccc(-c2ccccc2)cc1,-4,1,3,-4,-1,/,/
O=C(NC(Cc1c[nH]c2ccccc12)C(=O)Nc1ccc(F)c([N+](=O)[O-])c1)c1cccs1 (stereo not given),20*,8,1,1,-1,4,2
C/C=C/COC(=O)c1[nH]c2c(c1C)C(=O)CC(c1ccc(N(C)C)cc1)C2 (stereo not given),65*,5,0,-3,0,6,1
CCCCCCC(=O)NC1CCCCN(Cc2ccc(Cl)cc2)C1=O (stereo not given),0,-2,-2,2,0,/,/
C[C@@H](/C=C/C(=O)OC(C)(C)C)Sc1ccc(C(C)(C)C)cc1,0,-2,2,1,-1,/,/
